# From PubChem BioAssay
# Records with an inconclusive call do not appear. This is one part of the list. Calls of active or inactive are those of the source. Rule as the data show it, unless noted: active = response below about 74% or above about 130%; inactive = in between.
# How the values were obtained:
# [1] = rapamycin-like changes in RPL19A-GFP expression – cell-based, S. cerevisiae, multiplex flow cytometry, primary screen (AID 1862; in the data active = percent of DMSO control GFP below about 86%;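 also: lower values mimic rapamycin by blocking the RPL19A rise seen in DMSO cells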); settings: S. cerevisiae RPL19A-GFP strain, flow cytometry fluorescence, 3 h; at 10 µM; stronger effect = lower value
# [2] = TOR pathway GLN3 branch reporter MEP2-GFP changes – S. cerevisiae, multiplex flow cytometry, primary screen (AID 1867;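 active = GFP response, as percent of the DMSO control, above the screen-wide mean plus 3 SD, about 139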;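 also: median GFP channel fluorescence of barcode-gated MEP2-GFP cells measured by flow cytometry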); settings: S. cerevisiae MEP2-GFP strain, 3 h, at 10 µM, stronger effect = higher value, 100% means same as DMSO wells
# [3] = TOR pathway RTG branch CIT2 reporter changes – S. cerevisiae, GFP fusion, multiplex flow cytometry, primary screen (AID 1870;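 active = percent response above a set limit, the screen-wide mean plus 3 SD, cut at about 130% in these data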;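 also: barcoded CIT2-GFP strain pooled with four other GFP strains with rapamycin as positive control; median GFP fluorescence per well over plate mean of DMSO wells so 100% = DMSO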); settings: S. cerevisiae CIT2-GFP expression, 3 h, at 10 µM, stronger effect = higher value
# [4] = TOR pathway LAP4-GFP level changes – S. cerevisiae, multiplex flow cytometry, primary screen (AID 1873;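 active = GFP signal, as percent of the solvent control, above the screen mean plus 3 SD, about 149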); settings: S. cerevisiae LAP4-GFP expression, 3 h, at 10 µM, stronger effect = higher value
# [5] = yeast AGP1-GFP level changes, GLN3 branch – cell-based, multiplex flow cytometry, S. cerevisiae, primary screen (AID 1887;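 active = GFP signal above the screen-wide mean plus 3 SD, that is over about 124.5% of the solvent control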;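 also: AGP1-GFP fusion strain of S. cerevisiae within a five-strain barcoded multiplex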); settings: 3 h, at 10 µM, stronger effect = higher value
# [6] = hit retest on RPL19A-GFP reporter strain – cell-based, S. cerevisiae, flow cytometry, cherry picks, mother/daughter gates, confirmation (AID 2270;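 active = GFP response below 50% of the DMSO control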); settings: 3 h, at 10 µM, stronger effect = lower value, 100 = same GFP as DMSO wells
# [7] = yeast TOR pathway reporter LAP4-GFP change – cell-based, cherry picks, flow cytometry, mother/daughter gates, confirmation (AID 2271;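 active = GFP response above 150% of the DMSO control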;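 also: ratio of sample to DMSO plate mean so 100% equals DMSO level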); settings: S. cerevisiae LAP4-GFP strain, 3 h, at 10 µM, stronger effect = higher value, 100 means same as DMSO control
# [8] = TOR pathway reporter MEP2-GFP, retest of hits – S. cerevisiae, flow cytometry GFP, cherry picks, confirmation (AID 2272;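 active = GFP response above 150% of the DMSO control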;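 also: ratio of well signal to plate DMSO mean so 100% equals DMSO level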); settings: S. cerevisiae MEP2-GFP strain, 3 h, at 10 µM, stronger effect = higher value
# [9] = yeast AGP1-GFP fluorescence change, single-dose – cell-based, flow cytometry, S. cerevisiae, cherry picks, confirmation (AID 2273;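 active = GFP response above 150% of the DMSO level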;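 also: median GFP channel fluorescence over the whole cell population gate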); settings: S. cerevisiae AGP1-GFP strain, 3 h, at 10 µM
# [10] = TOR pathway CIT2 reporter hit retest – S. cerevisiae, GFP fusion, cherry picks, mother/daughter gates, confirmation (AID 2274;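 active = GFP response above 150% of the DMSO level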); settings: S. cerevisiae CIT2-GFP strain, flow cytometry, 3 h, at 10 µM, stronger effect = higher value
# [11] = reduced mouse 2C T cell binding to pMHC/ICAM-1 vesicles – MLPCN validation set, flow cytometry, LFA-1/ICAM-1 modulator project, pilot screen (AID 2523;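 active = response below a set limit, under 55% cells CD8-positive and vesicle-bound, and CD8 cells' 90th-percentile brightness under 279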;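 as to vesicle binding response: mean PE anti-B7-1 fluorescence of CD8+ cells relative to row control; 100% = QL9-loaded vesicles with DMSO vehicle in the same plate row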); settings: 2C mouse CD8+ T cells, at 7 µM, stronger effect = lower value; double positive events: measured here: CD8+/vesicle+ event percentage
# [12] = biological target: Integrin beta-1 (Homo sapiens) + Integrin alpha-4 (Homo sapiens) (UniProt P13612+P05556); assay: alpha4beta1 integrin LIBS antibody binding reduction – U937 cells, HUTS-21 mAb, flow cytometry, validation set, VLA-4 allosteric modulator project, pilot screen (AID 2674;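 active = inhibition above 50%, about 3 SD of the validation set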;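 also: antibody binding induced by the VLA-4 ligand LDV present at three times its Kd; 0% = LDV ligand with antibody and no compound and 100% = antibody without LDV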); settings: HUTS-21 LIBS mAb binding, at 6.7 µM, stronger effect = higher value, binding induced by LDV ligand
# [13] = calorie-restriction mimetic ROS inhibitors, yeast – validation compound set, pilot screen (AID 2706;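 active = superoxide response below 65% of plate, a cut near 3 SD across the whole screen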;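 also: yeast exposed to compound for one week at 30 degrees C before staining; 100% = mean of all compound wells on the same plate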); settings: S. cerevisiae aging, superoxide DHE fluorescence; at 10 µM; stronger effect = lower value
# [14] = biological target: Beta-adrenergic receptor kinase 1 (Homo sapiens) (UniProt P25098); assay: GRK2 binders displacing RNA aptamer, biochemical, validation, human GRK2, bead flow cytometry (AID 488806;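 active = aptamer binding inhibition above 30%, about 3 SD of noise from non-fluorescent compounds; inactive = inhibition at or below 30%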); settings: bead-bound GRK2, FAM-aptamer displacement, at 10 µM, stronger effect = higher value
# [15] = biological target: Beta-2 adrenergic receptor (Homo sapiens) (UniProt P07550); assay: agonist-induced loss of surface beta2AR – cell-based, FAP fluorogen, flow cytometry, validation set, pilot screen (AID 504459;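 active = percent response above 42, roughly 3 SD of non-fluorescent test compounds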;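 also: agonist-driven loss of surface beta2AR via internalization measured by FAP dye flow cytometry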); settings: Am2.2-beta2AR cells, at 10 µM, stronger effect = higher value
# [16] = biological target: AP-2 complex subunit beta (Homo sapiens) (UniProt P63010); assay: beta-arrestin/AP2 interaction blockers – biochemical, validation set, GST-AP2 beads, flow cytometry, pilot screen (AID 504541;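 active = inhibition above 54%, about 3 SD of non-fluorescent compounds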;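 also: AP2 carries R879A mutation and is captured from E. coli lysate; bead-bound FITC arrestin peptide fluorescence measuring arrestin peptide binding to AP2; 0% = DMSO wells and 100% = excess unlabeled arrestin peptide control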); settings: FITC arrestin peptide, at 10 µM, stronger effect = higher value, AP2 beta2 appendage fragment, R879A mutant
# [17] = cytosolic pH regulators acting via V-ATPase – S. cerevisiae, pHLuorin, HTS validation (AID 504600; in the data active = response above about 15%;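 also: plate controls were DMSO for no effect and reference compound for full effect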); settings: V-ATPase proton transport, at 10 µM, stronger effect = higher value
# [18] = tested on: anti-desmoglein-3 scFv antibody binding to human DSG3; assay: blockers of pathogenic pemphigus antibody–desmoglein-3 binding – biochemical, validation compound set, bead-based, flow cytometry, pilot screen (AID 588368;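 active = binding below the plate cutoff, the plate median minus 3 SD, with a reading above zero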;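 also: signal is the median channel fluorescence of bead-bound GFP antibody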); settings: Protein G beads, DSG3-Fc, scFv-GFP binding, at 10 µM, stronger effect = lower value
# [19] = Nile Red efflux blockade in pump-expressing yeast – validation compound set, multiplex, phenotypic, pilot screen (AID 588506;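 active = efflux inhibition above 0.42, the validation set average plus 4 SD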;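 also: Nile Red retained in cells so higher fluorescence means more efflux inhibition; 0 = negative control wells and 1 = enniatin B 25 µM full block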); settings: S. cerevisiae pump-expressing triplex, Nile Red efflux flow cytometry; at 10 µM; stronger effect = higher value; the pumps come from Candida albicans
# [20] = biological target: ATP-binding cassette sub-family B member 6 (Homo sapiens) (UniProt Q9NP58); assay: blockers of ABCB6-driven porphyrin uptake – K562-ABCB6 cells, flow cytometry, validation set, pilot screen (AID 588550;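 active = inhibition above the screen-wide mean plus 3 SD, about 51%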;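 also: 0% = DMSO wells and 100% = benzethonium chloride 70 µM positive control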); settings: K562-ABCB6 porphyrin accumulation, 1 h, at 10 µM, stronger effect = higher value
# [21] = AML differentiation inducers, ER-HoxA9 marrow cells – cell-based, GFP/MAC1 double positive, flow cytometry, validation set, primary screen (AID 588685;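 active = differentiation response of at least 50%, scaled between solvent and reference control, from cells with both markers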;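 also: compound exposure lasts four days before antibody staining and flow analysis; 0% = DMSO wells and 100% = 5 µM fulvestrant positive control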); settings: stronger effect = higher value, normalized: vehicle 0, fulvestrant 100
# [22] = interference with biotin-avidin bead interaction – biochemical, flow cytometry, bead-based, counter-screen for RGS protein interaction modulators (AID 1783;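 active = inhibition above 50%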;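 also: median green fluorescence of gated singlet beads compared with DMSO control wells; 0% = DMSO wells and 100% = complete loss of bead fluorescence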); settings: streptavidin beads, fluorescein-biotin binding; at 10 µM, stronger effect = higher value
# [23] = biological target: Guanine nucleotide-binding protein G(o) subunit alpha (Homo sapiens) (UniProt P09471); assay: retest of RGS8-Galphao interaction hits – biochemical, multiplexed bead flow cytometry, single concentration, confirmation (AID 1836; in the data active = binding response below about 72% or above about 130%; inactive = in between;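 also: Galphao activated as GDP AlF4 complex before binding bead RGS8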); settings: bead-based flow cytometry RGS8-Galphao binding, fluorescence; at 10 µM; actives lie on both sides
# [24] = biological target: Guanine nucleotide-binding protein G(o) subunit alpha (Homo sapiens) (UniProt P09471); assay: retest of RGS7-Galphao interaction hits – biochemical, multiplexed bead flow cytometry, single concentration, confirmation (AID 1837; in the data active = response below about 75% or above about 130%; inactive = in between;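 also: fluorescent Galphao activated with GDP and aluminum fluoride binding bead-coupled RGS7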); settings: bead-based flow cytometry RGS7-Galphao binding; at 10 µM; actives lie on both sides
# [25] = biological target: Regulator of G-protein signaling 16 (Homo sapiens) + Guanine nucleotide-binding protein G(o) subunit alpha (Homo sapiens) (UniProt O15492+P09471); assay: RGS16 and Galphao interaction regulators – biochemical, single concentration, multiplexed bead flow cytometry, confirmation (AID 1838); settings: bead-based flow cytometry, at 10 µM, actives lie on both sides;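 also: Galphao activated as the GDP aluminium fluoride complex binding bead-coupled RGS16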
# [26] = biological target: Guanine nucleotide-binding protein G(o) subunit alpha (Homo sapiens) (UniProt P09471); assay: RGS4 and Galphao interaction regulators – biochemical, single concentration, multiplexed bead flow cytometry, confirmation (AID 1840; in the data active = binding response below about 74% or above about 130%; inactive = in between); settings: at 10 µM, actives lie on both sides
# [27] = biological target: Guanine nucleotide-binding protein G(o) subunit alpha (Homo sapiens) + Regulator of G-protein signaling 19 (Homo sapiens) (UniProt P09471+P49795); assay: RGS19 interaction with Gαo, hit retest – biochemical, single point, multiplexed bead flow cytometry, confirmation (AID 1841; in the data active = response below about 50% or above about 160%; inactive = in between;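 also: 100% = no compound control and 0% = blank background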); settings: bead-based flow cytometry RGS19-Galphao binding; at 10 µM; actives lie on both sides
# [28] = biological target: Regulator of G-protein signaling 16 (Homo sapiens) (UniProt O15492); assay: small molecules altering RGS protein interactions with GNAO1 – biochemical, multiplexed beads, flow cytometry, RGS4/7/8/16/19, primary screen (AID 1504); settings: multiplexed bead flow cytometry, measured here: RGS16 interaction, at 10 µM;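 also: fluorescently labeled Galpha-o bound to GDP with aluminium fluoride binding biotinylated RGS beads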
# [29] = biological target: Regulator of G-protein signaling 19 (Homo sapiens) (UniProt P49795); assay: as above; settings: multiplexed bead flow cytometry, measured here: RGS19 interaction, at 10 µM
# [30] = biological target: Regulator of G-protein signaling 7 (Homo sapiens) (UniProt P49802); assay: as above; settings: multiplexed bead flow cytometry, measured here: RGS7 interaction, at 10 µM
# [31] = biological target: Regulator of G-protein signaling 8 (Homo sapiens) (UniProt P57771); assay: as above; settings: multiplexed bead flow cytometry, measured here: RGS8 interaction, at 10 µM
# [32] = measured here: daughter cell gate
# [33] = measured here: mother cell gate
# Guanine nucleotide-binding protein G(o) subunit alpha (Homo sapiens), sequence (P09471 whole entry, looked up): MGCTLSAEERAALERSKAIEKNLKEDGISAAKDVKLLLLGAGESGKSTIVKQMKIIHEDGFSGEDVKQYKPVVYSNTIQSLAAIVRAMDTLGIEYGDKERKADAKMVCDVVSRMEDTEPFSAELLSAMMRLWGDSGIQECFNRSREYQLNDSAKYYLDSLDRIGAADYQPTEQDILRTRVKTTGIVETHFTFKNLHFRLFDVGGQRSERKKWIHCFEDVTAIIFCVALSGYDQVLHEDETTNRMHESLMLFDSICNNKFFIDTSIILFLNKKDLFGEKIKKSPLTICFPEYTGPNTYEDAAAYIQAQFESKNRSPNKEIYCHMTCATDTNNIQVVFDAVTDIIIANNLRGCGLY
# Guanine nucleotide-binding protein G(o) subunit alpha (Homo sapiens) + Regulator of G-protein signaling 19 (Homo sapiens), sequence (P09471 whole entry, looked up): as above
# Guanine nucleotide-binding protein G(o) subunit alpha (Homo sapiens) + Regulator of G-protein signaling 19 (Homo sapiens), sequence (P49795 whole entry, looked up): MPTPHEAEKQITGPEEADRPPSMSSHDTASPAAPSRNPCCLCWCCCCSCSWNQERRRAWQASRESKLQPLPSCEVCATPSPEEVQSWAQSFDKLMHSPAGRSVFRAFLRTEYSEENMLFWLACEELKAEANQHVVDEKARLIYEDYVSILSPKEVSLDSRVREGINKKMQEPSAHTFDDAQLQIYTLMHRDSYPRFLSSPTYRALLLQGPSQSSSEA
# Regulator of G-protein signaling 16 (Homo sapiens) + Guanine nucleotide-binding protein G(o) subunit alpha (Homo sapiens), sequence (O15492 whole entry, looked up): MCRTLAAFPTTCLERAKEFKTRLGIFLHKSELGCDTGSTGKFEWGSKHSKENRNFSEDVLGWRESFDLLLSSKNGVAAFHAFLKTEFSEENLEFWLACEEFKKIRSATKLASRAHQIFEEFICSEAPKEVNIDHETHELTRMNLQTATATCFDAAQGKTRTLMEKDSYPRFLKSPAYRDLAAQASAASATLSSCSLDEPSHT
# Regulator of G-protein signaling 16 (Homo sapiens) + Guanine nucleotide-binding protein G(o) subunit alpha (Homo sapiens), sequence (P09471 whole entry, looked up): as the sequence (P09471 whole entry, looked up) above
# Integrin beta-1 (Homo sapiens) + Integrin alpha-4 (Homo sapiens), sequence (P05556 whole entry, looked up): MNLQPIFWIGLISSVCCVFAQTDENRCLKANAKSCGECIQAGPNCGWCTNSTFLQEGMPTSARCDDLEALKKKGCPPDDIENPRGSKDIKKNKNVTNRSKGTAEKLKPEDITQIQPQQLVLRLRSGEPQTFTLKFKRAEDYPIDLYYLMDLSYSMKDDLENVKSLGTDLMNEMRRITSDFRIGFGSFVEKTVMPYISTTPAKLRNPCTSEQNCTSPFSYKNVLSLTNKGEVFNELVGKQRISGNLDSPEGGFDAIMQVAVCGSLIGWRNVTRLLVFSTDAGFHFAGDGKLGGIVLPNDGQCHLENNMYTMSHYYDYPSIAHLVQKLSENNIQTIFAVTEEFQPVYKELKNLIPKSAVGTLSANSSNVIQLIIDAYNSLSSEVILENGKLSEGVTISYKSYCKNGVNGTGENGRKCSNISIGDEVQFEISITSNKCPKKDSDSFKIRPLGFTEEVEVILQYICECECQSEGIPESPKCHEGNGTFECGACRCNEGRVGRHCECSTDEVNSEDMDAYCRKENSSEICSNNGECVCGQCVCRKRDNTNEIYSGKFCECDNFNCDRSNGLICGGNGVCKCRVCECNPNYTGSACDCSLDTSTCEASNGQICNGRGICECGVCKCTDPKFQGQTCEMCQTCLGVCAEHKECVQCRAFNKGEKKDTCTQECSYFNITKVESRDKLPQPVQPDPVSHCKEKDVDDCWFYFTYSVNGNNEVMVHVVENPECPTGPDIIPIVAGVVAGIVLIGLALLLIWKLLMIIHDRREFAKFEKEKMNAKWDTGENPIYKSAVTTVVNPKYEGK
# Integrin beta-1 (Homo sapiens) + Integrin alpha-4 (Homo sapiens), sequence (P13612 whole entry, looked up): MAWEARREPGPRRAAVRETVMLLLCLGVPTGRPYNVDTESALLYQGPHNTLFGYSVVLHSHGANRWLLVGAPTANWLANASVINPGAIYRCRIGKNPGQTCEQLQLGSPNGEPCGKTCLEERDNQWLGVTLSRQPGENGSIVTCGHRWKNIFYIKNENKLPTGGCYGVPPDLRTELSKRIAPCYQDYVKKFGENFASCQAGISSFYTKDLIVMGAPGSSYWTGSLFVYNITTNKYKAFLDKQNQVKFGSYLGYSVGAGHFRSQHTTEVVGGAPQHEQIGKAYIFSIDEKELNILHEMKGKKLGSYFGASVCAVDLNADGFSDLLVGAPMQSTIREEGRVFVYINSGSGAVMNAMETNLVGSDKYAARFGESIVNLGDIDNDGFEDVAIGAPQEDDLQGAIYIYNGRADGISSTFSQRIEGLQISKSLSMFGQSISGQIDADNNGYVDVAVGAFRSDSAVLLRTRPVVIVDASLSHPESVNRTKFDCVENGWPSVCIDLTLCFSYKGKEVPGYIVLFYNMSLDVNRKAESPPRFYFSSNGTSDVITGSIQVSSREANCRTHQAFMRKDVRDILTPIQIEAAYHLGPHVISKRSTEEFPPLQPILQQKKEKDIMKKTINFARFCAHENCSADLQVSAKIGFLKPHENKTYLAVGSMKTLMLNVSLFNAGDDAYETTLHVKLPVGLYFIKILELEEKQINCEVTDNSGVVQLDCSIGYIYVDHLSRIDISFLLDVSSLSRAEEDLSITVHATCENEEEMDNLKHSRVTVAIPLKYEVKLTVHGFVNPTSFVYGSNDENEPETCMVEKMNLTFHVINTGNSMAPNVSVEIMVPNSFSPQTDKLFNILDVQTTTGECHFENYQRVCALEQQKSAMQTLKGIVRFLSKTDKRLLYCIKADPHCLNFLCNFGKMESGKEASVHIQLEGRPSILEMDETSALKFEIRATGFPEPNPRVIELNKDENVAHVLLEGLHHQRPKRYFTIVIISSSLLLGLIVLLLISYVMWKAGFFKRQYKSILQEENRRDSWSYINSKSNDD
# Beta-adrenergic receptor kinase 1 (Homo sapiens), sequence (P25098 whole entry, looked up): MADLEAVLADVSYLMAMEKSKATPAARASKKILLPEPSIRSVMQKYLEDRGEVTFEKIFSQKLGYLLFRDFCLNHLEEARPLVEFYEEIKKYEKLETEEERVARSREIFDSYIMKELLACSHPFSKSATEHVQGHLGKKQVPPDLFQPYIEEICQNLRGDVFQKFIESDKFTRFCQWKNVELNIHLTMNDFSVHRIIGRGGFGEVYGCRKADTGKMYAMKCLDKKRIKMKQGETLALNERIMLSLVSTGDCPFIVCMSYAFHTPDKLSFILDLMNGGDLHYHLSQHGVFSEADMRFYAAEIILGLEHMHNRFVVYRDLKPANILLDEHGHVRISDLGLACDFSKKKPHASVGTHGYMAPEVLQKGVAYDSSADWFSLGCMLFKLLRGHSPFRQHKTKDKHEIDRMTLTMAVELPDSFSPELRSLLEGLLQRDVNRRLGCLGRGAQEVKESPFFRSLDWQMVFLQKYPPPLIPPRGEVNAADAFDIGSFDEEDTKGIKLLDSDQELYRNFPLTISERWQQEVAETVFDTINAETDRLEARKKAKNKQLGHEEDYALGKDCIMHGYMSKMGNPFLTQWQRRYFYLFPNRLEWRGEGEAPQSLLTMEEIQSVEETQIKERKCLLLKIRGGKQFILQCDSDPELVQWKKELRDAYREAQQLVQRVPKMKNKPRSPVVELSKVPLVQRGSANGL
# ATP-binding cassette sub-family B member 6 (Homo sapiens), sequence (Q9NP58 whole entry, looked up): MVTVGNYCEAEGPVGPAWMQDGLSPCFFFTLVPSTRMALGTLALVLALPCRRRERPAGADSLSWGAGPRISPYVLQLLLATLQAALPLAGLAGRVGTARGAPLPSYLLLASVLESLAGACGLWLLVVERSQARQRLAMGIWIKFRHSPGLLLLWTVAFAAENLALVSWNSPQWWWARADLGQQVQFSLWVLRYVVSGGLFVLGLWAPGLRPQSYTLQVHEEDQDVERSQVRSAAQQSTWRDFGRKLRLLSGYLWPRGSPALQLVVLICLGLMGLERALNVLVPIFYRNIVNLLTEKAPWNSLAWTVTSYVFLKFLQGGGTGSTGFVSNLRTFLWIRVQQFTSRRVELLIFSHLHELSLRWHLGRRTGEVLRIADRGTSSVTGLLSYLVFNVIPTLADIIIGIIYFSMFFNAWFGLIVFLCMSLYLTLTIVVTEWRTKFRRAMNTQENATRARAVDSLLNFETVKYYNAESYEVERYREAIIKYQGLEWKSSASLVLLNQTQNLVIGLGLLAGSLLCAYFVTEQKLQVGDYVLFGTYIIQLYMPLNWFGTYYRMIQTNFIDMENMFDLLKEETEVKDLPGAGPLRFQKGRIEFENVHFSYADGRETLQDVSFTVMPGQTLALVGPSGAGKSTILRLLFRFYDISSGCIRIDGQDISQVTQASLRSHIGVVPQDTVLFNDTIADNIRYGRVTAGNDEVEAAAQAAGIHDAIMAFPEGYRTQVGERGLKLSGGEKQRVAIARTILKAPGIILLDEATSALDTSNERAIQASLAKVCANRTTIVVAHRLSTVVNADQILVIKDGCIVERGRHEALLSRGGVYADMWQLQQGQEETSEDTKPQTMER
smiles,measurement,setting,value
CC(=O)CSc1ncnc2c1cnn2-c1ccccc1,percent of DMSO control GFP,[1],90.6% (inactive)
same,GFP response vs DMSO,[2],116% (inactive)
same,percent response of DMSO control,[3],92.6% (inactive)
same,GFP response vs DMSO,[4],77.6% (inactive)
same,"GFP response, % of DMSO",[5],87.3% (inactive)
same,GFP response vs DMSO,[6],100% (inactive)
same,GFP response vs DMSO,[6]; [32],97.6%
same,GFP response vs DMSO,[6]; [33],100%
same,GFP response relative to DMSO,[7],106% (inactive)
same,GFP response relative to DMSO,[7]; measured here: daughter cell gate response,101%
same,GFP response relative to DMSO,[7]; measured here: mother cell gate response,106%
same,GFP response vs DMSO,[8],99% (inactive)
same,"GFP response, % of DMSO",[9],92.6% (inactive)
same,"GFP response, % of DMSO",[10],93% (inactive)
same,"GFP response, % of DMSO",[10]; [32],92%
same,"GFP response, % of DMSO",[10]; [33],91.9%
same,double positive events,[11],57.9%
same,vesicle binding response,[11],221% (inactive)
same,inhibition,[12],10.3% (inactive)
same,superoxide response (% of plate),[13],85.6% (inactive)
same,aptamer binding inhibition,[14],1% (inactive)
same,response,[15],6.9% (inactive)
same,inhibition,[16],14.5% (inactive)
same,response,[17],-1.56% (inactive)
same,binding (% of control),[18],105% (inactive)
same,efflux inhibition (fraction of control),[19],0.09 (inactive)
same,inhibition,[20],7% (inactive)
same,differentiation response,[21],6.55% (inactive)
CCOC(=O)CCP(=O)(O)C(O)(c1ccccc1)c1ccccc1,inhibition,[22],2.2% (inactive)
same,binding response (% of control),[23],99.3% (inactive)
same,response (percent of control binding),[24],101% (inactive)
same,response (% of control binding),[25],101% (inactive)
same,binding response (% of control),[26],100% (inactive)
same,response (percent of control binding),[27],99.5% (inactive)
Cc1cc(C)cc(N(CC(=O)Nc2c(C)n(C)n(-c3ccccc3)c2=O)S(C)(=O)=O)c1,RGS16–Galpha-o binding response,[28],-28.4%
same,RGS19–Galpha-o binding response,[29],156%
same,RGS7–Galpha-o binding response,[30],-21.3%
same,RGS8–Galpha-o binding response,[31],1.54%
same,inhibition,[22],-0.5% (inactive)
same,binding response (% of control),[23],104% (inactive)
same,response (percent of control binding),[24],104% (inactive)
same,response (% of control binding),[25],108% (inactive)
same,binding response (% of control),[26],103% (inactive)
same,response (percent of control binding),[27],108% (inactive)
CCN(CC)CCn1cnc2c1c(=O)n(CCOC(=O)c1cc(OC)c(OC)c(OC)c1)c(=O)n2C,RGS16–Galpha-o binding response,[28],147%
same,RGS19–Galpha-o binding response,[29],76.4%
same,RGS7–Galpha-o binding response,[30],13%
same,RGS8–Galpha-o binding response,[31],131%
same,inhibition,[22],-0.6% (inactive)
same,binding response (% of control),[23],104% (inactive)
same,response (percent of control binding),[24],103% (inactive)
same,response (% of control binding),[25],104% (inactive)
same,binding response (% of control),[26],105% (inactive)
same,response (percent of control binding),[27],108% (inactive)
